Records with an inconclusive call do not appear. Active and inactive are the calls of the source.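 How the source made its calls, unless noted: active means percent response above a set limit, the screen-wide mean plus 3 SD (cut at about 130% in these data); inactive means the rest.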
How the values were obtained:
[1] = yeast TOR pathway RPL19A-GFP modulators, primary screen, cell-based, S. cerevisiae, multiplex flow cytometry (AID 1862; in the data active means percent of DMSO control GFP below about 86%;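 further: lower values mimic rapamycin by blocking the RPL19A rise seen in DMSO cells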); conditions: S. cerevisiae RPL19A-GFP strain, flow cytometry fluorescence, 3 h; at 10 µM; stronger effect = lower value
[2] = modulators of MEP2-GFP levels in yeast, primary screen, S. cerevisiae, multiplex flow cytometry (AID 1867;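 active means GFP response, as percent of the DMSO control, above the screen-wide mean plus 3 SD, about 139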;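 further: median GFP channel fluorescence of barcode-gated MEP2-GFP cells measured by flow cytometry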); conditions: S. cerevisiae MEP2-GFP strain, 3 h, at 10 µM, stronger effect = higher value, 100% means same as DMSO wells
[3] = modulators of CIT2-GFP expression in yeast, primary screen, S. cerevisiae, GFP fusion, multiplex flow cytometry (AID 1870); conditions: 3 h, at 10 µM, stronger effect = higher value;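 further: barcoded CIT2-GFP strain pooled with four other GFP strains with rapamycin as positive control; median GFP fluorescence per well over plate mean of DMSO wells so 100% = DMSO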
[4] = modulators of LAP4-GFP expression in yeast, primary screen, S. cerevisiae, multiplex flow cytometry (AID 1873;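 active means GFP signal, as percent of the solvent control, above the screen mean plus 3 SD, about 149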); conditions: 3 h, at 10 µM, stronger effect = higher value
[5] = modulators of AGP1-GFP expression in yeast TOR pathway, primary screen, cell-based, multiplex flow cytometry, S. cerevisiae (AID 1887;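 active means GFP signal above the screen-wide mean plus 3 SD, that is over about 124.5% of the solvent control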;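 further: AGP1-GFP fusion strain of S. cerevisiae within a five-strain barcoded multiplex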); conditions: 3 h, at 10 µM, stronger effect = higher value
[6] = inhibitors of CD8+ T cell-vesicle binding, pilot screen, LFA-1/ICAM-1 modulator project, MLPCN validation set, flow cytometry (AID 2523;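 active means response below a set limit, under 55% cells CD8-positive and vesicle-bound, and CD8 cells' 90th-percentile brightness under 279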;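 on vesicle binding response: mean PE anti-B7-1 fluorescence of CD8+ cells relative to row control; 100% = QL9-loaded vesicles with DMSO vehicle in the same plate row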); conditions: 2C mouse CD8+ T cells, at 7 µM, stronger effect = lower value; double positive events: measured here: CD8+/vesicle+ event percentage
[7] = target: Integrin beta-1 (Homo sapiens) + Integrin alpha-4 (Homo sapiens) (UniProt P13612+P05556); assay: inhibition of HUTS-21 binding to VLA-4, pilot screen, VLA-4 allosteric modulator project, U937 cells, HUTS-21 mAb, flow cytometry, validation set (AID 2674;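 active means inhibition above 50%, about 3 SD of the validation set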;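 further: antibody binding induced by the VLA-4 ligand LDV present at three times its Kd; 0% = LDV ligand with antibody and no compound and 100% = antibody without LDV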); conditions: HUTS-21 LIBS mAb binding, at 6.7 µM, stronger effect = higher value, binding induced by LDV ligand
[8] = superoxide lowering in aged yeast cells, pilot screen, validation compound set (AID 2706;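 active means superoxide response below 65% of plate, a cut near 3 SD across the whole screen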;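 further: yeast exposed to compound for one week at 30 degrees C before staining; 100% = mean of all compound wells on the same plate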); conditions: S. cerevisiae aging, superoxide DHE fluorescence; at 10 µM; stronger effect = lower value
[9] = target: Beta-adrenergic receptor kinase 1 (Homo sapiens) (UniProt P25098); assay: GRK2 binders displacing RNA aptamer, biochemical, validation, human GRK2, bead flow cytometry (AID 488806;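 active means aptamer binding inhibition above 30%, about 3 SD of noise from non-fluorescent compounds; inactive means inhibition at or below 30%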); conditions: bead-bound GRK2, FAM-aptamer displacement, at 10 µM, stronger effect = higher value
[10] = target: Beta-2 adrenergic receptor (Homo sapiens) (UniProt P07550); assay: beta2AR agonists driving receptor internalization, pilot screen, cell-based, FAP fluorogen, flow cytometry, validation set (AID 504459;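 active means percent response above 42, roughly 3 SD of non-fluorescent test compounds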;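 further: agonist-driven loss of surface beta2AR via internalization measured by FAP dye flow cytometry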); conditions: Am2.2-beta2AR cells, FAP surface receptor flow cytometry; at 10 µM; stronger effect = higher value
[11] = target: AP-2 complex subunit beta (Homo sapiens) (UniProt P63010); assay: inhibitors of arrestin peptide binding to AP2, pilot screen, biochemical, validation set, GST-AP2 beads, flow cytometry (AID 504541;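 active means inhibition above 54%, about 3 SD of non-fluorescent compounds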;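 further: AP2 carries R879A mutation and is captured from E. coli lysate; bead-bound FITC arrestin peptide fluorescence measuring arrestin peptide binding to AP2; 0% = DMSO wells and 100% = excess unlabeled arrestin peptide control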); conditions: FITC arrestin peptide, at 10 µM, stronger effect = higher value, AP2 beta2 appendage fragment, R879A mutant
[12] = yeast V-ATPase proton transport modulators, S. cerevisiae, pHLuorin, HTS validation (AID 504600; in the data active means response above about 15%;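 further: plate controls were DMSO for no effect and reference compound for full effect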); conditions: S. cerevisiae pHLuorin cytosolic pH, at 10 µM, stronger effect = higher value
[13] = tested on: anti-desmoglein-3 scFv antibody binding to human DSG3; assay: inhibitors of anti-DSG3 scFv binding to DSG3, pilot screen, biochemical, validation compound set, bead-based, flow cytometry (AID 588368;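 active means binding below the plate cutoff, the plate median minus 3 SD, with a reading above zero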;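 further: signal is the median channel fluorescence of bead-bound GFP antibody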); conditions: Protein G beads, DSG3-Fc, scFv-GFP binding, at 10 µM, stronger effect = lower value
[14] = inhibitors of fungal efflux pumps CDR1, CDR2, MDR1, pilot screen, validation compound set, multiplex, phenotypic (AID 588506;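 active means efflux inhibition above 0.42, the validation set average plus 4 SD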;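 further: Nile Red retained in cells so higher fluorescence means more efflux inhibition; 0 = negative control wells and 1 = enniatin B 25 µM full block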); conditions: S. cerevisiae pump-expressing triplex, Nile Red efflux flow cytometry; at 10 µM; stronger effect = higher value; the pumps come from Candida albicans
[15] = target: ATP-binding cassette sub-family B member 6 (Homo sapiens) (UniProt Q9NP58); assay: ABCB6 transporter inhibitors, pilot screen, K562-ABCB6 cells, flow cytometry, validation set (AID 588550;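 active means inhibition above the screen-wide mean plus 3 SD, about 51%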;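 further: 0% = DMSO wells and 100% = benzethonium chloride 70 µM positive control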); conditions: K562-ABCB6 porphyrin accumulation, 1 h, at 10 µM, stronger effect = higher value
[16] = promoters of myeloid differentiation in arrested cells, primary screen, cell-based, GFP/MAC1 double positive, flow cytometry, validation set (AID 588685;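 active means differentiation response of at least 50%, scaled between solvent and reference control, from cells with both markers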;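 further: compound exposure lasts four days before antibody staining and flow analysis; 0% = DMSO wells and 100% = 5 µM fulvestrant positive control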); conditions: ER-HoxA9 marrow cells, stronger effect = higher value, normalized: vehicle 0, fulvestrant 100

Integrin beta-1 (Homo sapiens) + Integrin alpha-4 (Homo sapiens), sequence (P05556 whole entry, looked up): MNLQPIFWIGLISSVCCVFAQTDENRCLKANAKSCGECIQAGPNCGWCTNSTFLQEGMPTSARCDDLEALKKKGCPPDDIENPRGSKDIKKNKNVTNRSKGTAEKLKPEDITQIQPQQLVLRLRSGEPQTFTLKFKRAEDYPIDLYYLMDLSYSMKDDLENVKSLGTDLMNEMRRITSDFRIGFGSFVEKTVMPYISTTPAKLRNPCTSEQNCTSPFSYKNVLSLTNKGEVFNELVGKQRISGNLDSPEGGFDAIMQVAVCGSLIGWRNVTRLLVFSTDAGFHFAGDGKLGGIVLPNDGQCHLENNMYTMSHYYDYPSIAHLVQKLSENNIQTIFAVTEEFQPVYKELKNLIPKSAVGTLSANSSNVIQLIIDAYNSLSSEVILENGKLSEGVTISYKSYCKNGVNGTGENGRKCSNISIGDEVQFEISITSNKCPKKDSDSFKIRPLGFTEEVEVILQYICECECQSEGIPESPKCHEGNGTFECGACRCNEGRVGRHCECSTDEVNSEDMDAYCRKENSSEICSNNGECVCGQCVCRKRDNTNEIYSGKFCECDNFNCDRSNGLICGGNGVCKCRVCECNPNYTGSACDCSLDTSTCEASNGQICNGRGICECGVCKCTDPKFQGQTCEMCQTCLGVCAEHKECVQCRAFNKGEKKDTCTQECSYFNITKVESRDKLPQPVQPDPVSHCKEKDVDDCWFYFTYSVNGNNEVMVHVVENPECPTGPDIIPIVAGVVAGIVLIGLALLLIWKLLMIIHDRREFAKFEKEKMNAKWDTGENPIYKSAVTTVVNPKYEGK
Integrin beta-1 (Homo sapiens) + Integrin alpha-4 (Homo sapiens), sequence (P13612 whole entry, looked up): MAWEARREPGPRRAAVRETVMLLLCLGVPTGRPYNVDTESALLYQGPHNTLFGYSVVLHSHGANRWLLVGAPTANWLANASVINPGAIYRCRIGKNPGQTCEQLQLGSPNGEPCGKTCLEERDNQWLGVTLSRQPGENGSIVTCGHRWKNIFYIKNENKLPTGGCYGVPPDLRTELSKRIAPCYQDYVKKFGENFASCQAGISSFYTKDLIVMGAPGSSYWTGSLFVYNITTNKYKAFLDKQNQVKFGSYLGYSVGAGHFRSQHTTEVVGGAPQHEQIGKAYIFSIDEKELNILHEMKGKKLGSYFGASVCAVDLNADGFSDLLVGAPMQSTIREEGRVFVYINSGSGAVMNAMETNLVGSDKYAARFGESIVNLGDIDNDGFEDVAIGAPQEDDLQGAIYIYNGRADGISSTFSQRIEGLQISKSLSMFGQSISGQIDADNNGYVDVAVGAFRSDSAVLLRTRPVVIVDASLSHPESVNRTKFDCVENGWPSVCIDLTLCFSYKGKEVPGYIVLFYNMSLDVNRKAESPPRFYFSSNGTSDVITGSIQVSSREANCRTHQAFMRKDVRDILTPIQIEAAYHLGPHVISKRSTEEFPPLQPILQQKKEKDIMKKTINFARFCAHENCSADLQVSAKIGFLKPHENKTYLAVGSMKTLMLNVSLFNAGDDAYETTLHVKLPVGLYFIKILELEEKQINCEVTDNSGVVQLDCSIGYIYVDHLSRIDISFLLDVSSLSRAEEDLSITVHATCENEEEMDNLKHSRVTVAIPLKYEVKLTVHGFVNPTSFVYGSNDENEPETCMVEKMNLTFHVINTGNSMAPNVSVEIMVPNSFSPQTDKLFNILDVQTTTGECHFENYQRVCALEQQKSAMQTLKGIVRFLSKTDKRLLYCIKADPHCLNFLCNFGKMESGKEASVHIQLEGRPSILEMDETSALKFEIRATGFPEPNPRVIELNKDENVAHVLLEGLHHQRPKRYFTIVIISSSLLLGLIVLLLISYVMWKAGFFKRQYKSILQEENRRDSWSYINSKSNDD
Beta-adrenergic receptor kinase 1 (Homo sapiens), sequence (P25098 whole entry, looked up): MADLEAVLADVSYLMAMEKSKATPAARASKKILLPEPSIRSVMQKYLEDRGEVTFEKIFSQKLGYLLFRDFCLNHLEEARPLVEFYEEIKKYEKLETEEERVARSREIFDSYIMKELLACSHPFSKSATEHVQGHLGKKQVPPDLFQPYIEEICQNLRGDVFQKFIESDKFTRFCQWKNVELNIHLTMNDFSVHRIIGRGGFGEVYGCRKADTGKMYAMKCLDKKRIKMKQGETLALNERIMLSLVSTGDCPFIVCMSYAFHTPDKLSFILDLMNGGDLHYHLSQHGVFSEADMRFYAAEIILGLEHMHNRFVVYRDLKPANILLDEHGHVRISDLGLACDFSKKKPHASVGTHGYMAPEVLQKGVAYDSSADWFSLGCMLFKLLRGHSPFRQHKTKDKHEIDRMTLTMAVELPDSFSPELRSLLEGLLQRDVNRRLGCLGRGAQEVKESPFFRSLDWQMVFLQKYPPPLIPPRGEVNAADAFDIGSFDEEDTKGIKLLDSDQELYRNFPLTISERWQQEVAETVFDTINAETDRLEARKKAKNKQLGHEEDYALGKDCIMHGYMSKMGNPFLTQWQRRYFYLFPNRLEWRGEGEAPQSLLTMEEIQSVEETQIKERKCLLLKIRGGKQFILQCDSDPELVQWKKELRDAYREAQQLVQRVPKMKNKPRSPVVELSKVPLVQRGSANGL
Beta-2 adrenergic receptor (Homo sapiens), sequence (P07550 whole entry, looked up): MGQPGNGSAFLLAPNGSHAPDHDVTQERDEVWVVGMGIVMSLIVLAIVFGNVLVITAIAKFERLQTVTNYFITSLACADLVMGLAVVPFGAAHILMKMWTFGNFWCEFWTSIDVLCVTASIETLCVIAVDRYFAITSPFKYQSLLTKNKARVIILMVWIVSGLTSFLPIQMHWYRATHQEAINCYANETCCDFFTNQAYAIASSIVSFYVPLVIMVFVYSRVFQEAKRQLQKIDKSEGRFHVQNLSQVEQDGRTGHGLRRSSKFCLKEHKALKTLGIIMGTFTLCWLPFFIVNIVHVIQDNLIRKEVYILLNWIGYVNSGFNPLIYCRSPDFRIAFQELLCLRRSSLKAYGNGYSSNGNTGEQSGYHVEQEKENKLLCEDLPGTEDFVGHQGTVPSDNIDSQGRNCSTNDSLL
ATP-binding cassette sub-family B member 6 (Homo sapiens), sequence (Q9NP58 whole entry, looked up): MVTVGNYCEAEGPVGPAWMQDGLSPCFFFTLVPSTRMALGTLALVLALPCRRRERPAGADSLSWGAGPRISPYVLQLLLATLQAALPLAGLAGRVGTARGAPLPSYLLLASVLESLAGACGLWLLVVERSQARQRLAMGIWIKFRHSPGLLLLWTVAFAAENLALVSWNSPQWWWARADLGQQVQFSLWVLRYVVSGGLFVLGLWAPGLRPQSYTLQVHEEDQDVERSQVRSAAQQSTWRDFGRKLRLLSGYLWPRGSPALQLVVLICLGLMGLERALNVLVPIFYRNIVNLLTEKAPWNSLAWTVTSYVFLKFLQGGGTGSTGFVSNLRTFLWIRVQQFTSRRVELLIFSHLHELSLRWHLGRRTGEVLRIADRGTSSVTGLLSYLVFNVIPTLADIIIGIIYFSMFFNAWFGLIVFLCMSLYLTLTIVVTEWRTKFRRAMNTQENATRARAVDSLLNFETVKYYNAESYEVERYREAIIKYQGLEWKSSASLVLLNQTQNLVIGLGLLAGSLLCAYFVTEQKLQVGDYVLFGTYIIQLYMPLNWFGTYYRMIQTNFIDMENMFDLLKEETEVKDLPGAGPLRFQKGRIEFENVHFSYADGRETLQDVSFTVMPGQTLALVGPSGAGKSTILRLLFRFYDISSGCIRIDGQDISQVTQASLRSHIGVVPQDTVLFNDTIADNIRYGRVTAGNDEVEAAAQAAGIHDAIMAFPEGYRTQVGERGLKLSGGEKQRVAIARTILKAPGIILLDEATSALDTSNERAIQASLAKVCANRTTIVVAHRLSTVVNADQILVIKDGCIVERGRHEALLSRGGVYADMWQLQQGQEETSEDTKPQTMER
AP-2 complex subunit beta (Homo sapiens), sequence (P63010 whole entry, looked up, the tested form may be a part, one chain of several): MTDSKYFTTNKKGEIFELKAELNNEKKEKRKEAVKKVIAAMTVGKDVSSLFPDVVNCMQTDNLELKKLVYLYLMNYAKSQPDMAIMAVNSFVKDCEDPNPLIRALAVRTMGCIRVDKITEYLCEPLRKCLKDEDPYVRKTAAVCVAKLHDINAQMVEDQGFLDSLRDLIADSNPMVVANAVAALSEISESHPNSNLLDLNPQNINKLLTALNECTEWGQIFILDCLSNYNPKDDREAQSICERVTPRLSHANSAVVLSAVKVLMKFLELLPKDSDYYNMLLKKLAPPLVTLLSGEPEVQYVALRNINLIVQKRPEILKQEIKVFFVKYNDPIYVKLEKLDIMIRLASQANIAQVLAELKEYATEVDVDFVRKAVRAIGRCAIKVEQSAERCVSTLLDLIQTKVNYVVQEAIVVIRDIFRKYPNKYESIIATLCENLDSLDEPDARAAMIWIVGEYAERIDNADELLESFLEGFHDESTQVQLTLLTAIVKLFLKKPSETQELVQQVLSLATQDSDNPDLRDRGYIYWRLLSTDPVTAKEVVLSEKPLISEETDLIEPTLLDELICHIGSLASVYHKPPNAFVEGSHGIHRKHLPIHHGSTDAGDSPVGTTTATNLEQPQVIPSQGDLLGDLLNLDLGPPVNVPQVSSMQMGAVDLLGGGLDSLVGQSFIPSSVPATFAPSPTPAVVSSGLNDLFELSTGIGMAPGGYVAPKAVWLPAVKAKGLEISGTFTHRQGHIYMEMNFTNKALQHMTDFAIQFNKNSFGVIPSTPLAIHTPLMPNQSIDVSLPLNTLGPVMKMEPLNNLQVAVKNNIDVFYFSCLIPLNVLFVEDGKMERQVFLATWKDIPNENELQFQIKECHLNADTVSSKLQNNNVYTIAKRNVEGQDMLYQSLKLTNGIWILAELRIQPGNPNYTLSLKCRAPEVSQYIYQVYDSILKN

COc1ccccc1C(CCN(Cc1ccccc1)C(C)=O)c1ccco1 (stereo not given)
percent of DMSO control GFP [1]: 91.5% (inactive)
GFP response vs DMSO [2]: 130% (inactive)
percent response of DMSO control [3]: 103% (inactive)
GFP response vs DMSO [4]: 78.7% (inactive)
GFP response, % of DMSO [5]: 88% (inactive)
double positive events [6]: 56.4%
vesicle binding response [6]: 145% (inactive)
inhibition [7]: 8.4% (inactive)
superoxide response (% of plate) [8]: 122% (inactive)
aptamer binding inhibition [9]: 6% (inactive)
response [10]: -11.5% (inactive)
inhibition [11]: 2.58% (inactive)
response [12]: 0.45% (inactive)
binding (% of control) [13]: 102% (inactive)
efflux inhibition (fraction of control) [14]: 0.12 (inactive)
inhibition [15]: 15% (inactive)
differentiation response [16]: 1.64% (inactive)

NCCc1ccc(O)c(O)c1
percent of DMSO control GFP [1]: 98.2% (inactive)
GFP response vs DMSO [2]: 107% (inactive)
percent response of DMSO control [3]: 93.1% (inactive)
GFP response vs DMSO [4]: 92% (inactive)
GFP response, % of DMSO [5]: 95.6% (inactive)
double positive events [6]: 65.4%
vesicle binding response [6]: 831% (inactive)
inhibition [7]: -10.8% (inactive)
superoxide response (% of plate) [8]: 90.7% (inactive)
aptamer binding inhibition [9]: 3% (inactive)
response [10]: 11.2% (inactive)
inhibition [11]: 11.9% (inactive)
response [12]: -0.98% (inactive)
binding (% of control) [13]: 94.3% (inactive)
efflux inhibition (fraction of control) [14]: 0.08 (inactive)
inhibition [15]: 6% (inactive)
differentiation response [16]: 5.13% (inactive)

CC(C)CC(=O)NC(NC(=O)CC(C)C)c1cccc([N+](=O)[O-])c1
percent of DMSO control GFP [1]: 101% (inactive)
GFP response vs DMSO [2]: 102% (inactive)
percent response of DMSO control [3]: 111% (inactive)
GFP response vs DMSO [4]: 100% (inactive)
GFP response, % of DMSO [5]: 100% (inactive)
double positive events [6]: 60.1%
vesicle binding response [6]: 118% (inactive)
inhibition [7]: 1.59% (inactive)
superoxide response (% of plate) [8]: 118% (inactive)
aptamer binding inhibition [9]: 19% (inactive)
response [10]: 3.17% (inactive)
inhibition [11]: 7.92% (inactive)
response [12]: 3.51% (inactive)
binding (% of control) [13]: 99% (inactive)
efflux inhibition (fraction of control) [14]: 0.09 (inactive)
inhibition [15]: 11% (inactive)
differentiation response [16]: -8.96% (inactive)

CCc1c(C(C)=O)oc2ccc3c(C)cc(=O)oc3c12
percent of DMSO control GFP [1]: 94.6% (inactive)
GFP response vs DMSO [2]: 125% (inactive)
percent response of DMSO control [3]: 115% (inactive)
GFP response vs DMSO [4]: 91.9% (inactive)
GFP response, % of DMSO [5]: 101% (inactive)
double positive events [6]: 61.9%
vesicle binding response [6]: 146% (inactive)
inhibition [7]: -13.9% (inactive)
superoxide response (% of plate) [8]: 92.5% (inactive)
aptamer binding inhibition [9]: 1% (inactive)
response [10]: 1.28% (inactive)
inhibition [11]: -11.6% (inactive)
response [12]: 0.32% (inactive)
binding (% of control) [13]: 99% (inactive)
efflux inhibition (fraction of control) [14]: -0.17 (inactive)
inhibition [15]: 11% (inactive)
differentiation response [16]: 9.01% (inactive)

OCCC1CN(Cc2nc(-c3ccccc3)cs2)CCN1Cc1ccc(F)cc1 (stereo not given)
percent of DMSO control GFP [1]: 106% (inactive)
GFP response vs DMSO [2]: 98.7% (inactive)
percent response of DMSO control [3]: 115% (inactive)
GFP response vs DMSO [4]: 100% (inactive)
GFP response, % of DMSO [5]: 104% (inactive)
double positive events [6]: 68.6%
vesicle binding response [6]: 312% (inactive)
inhibition [7]: -6.45% (inactive)
superoxide response (% of plate) [8]: 103% (inactive)
aptamer binding inhibition [9]: 0% (inactive)
response [10]: 2.61% (inactive)
inhibition [11]: -6.97% (inactive)
response [12]: -2.6% (inactive)
binding (% of control) [13]: 100% (inactive)
efflux inhibition (fraction of control) [14]: 0.31 (inactive)
inhibition [15]: 9% (inactive)
differentiation response [16]: -6.03% (inactive)

Cc1ccc(S(=O)(=O)NC(C(=O)Oc2ccc3c(C(F)(F)F)cc(=O)oc3c2)c2ccccc2)cc1 (stereo not given)
percent of DMSO control GFP [1]: 98.1% (inactive)
GFP response vs DMSO [2]: 102% (inactive)
percent response of DMSO control [3]: 100% (inactive)
GFP response vs DMSO [4]: 115% (inactive)
GFP response, % of DMSO [5]: 107% (inactive)
double positive events [6]: 62.2%
vesicle binding response [6]: 183% (inactive)
inhibition [7]: -6.23% (inactive)
superoxide response (% of plate) [8]: 106% (inactive)
aptamer binding inhibition [9]: -1% (inactive)
response [10]: 5.6% (inactive)
inhibition [11]: 59.2% (active)
response [12]: -16.5% (inactive)
binding (% of control) [13]: 92.6% (inactive)
efflux inhibition (fraction of control) [14]: 0.12 (inactive)
inhibition [15]: -3% (inactive)
differentiation response [16]: 0.92% (inactive)

CC(C)c1ccc(NC(=O)CNS(=O)(=O)c2ccc(F)cc2)cc1
percent of DMSO control GFP [1]: 99.3% (inactive)
GFP response vs DMSO [2]: 107% (inactive)
percent response of DMSO control [3]: 101% (inactive)
GFP response vs DMSO [4]: 120% (inactive)
GFP response, % of DMSO [5]: 102% (inactive)
double positive events [6]: 57.6%
vesicle binding response [6]: 260% (inactive)
inhibition [7]: -3.16% (inactive)
superoxide response (% of plate) [8]: 114% (inactive)
aptamer binding inhibition [9]: -1% (inactive)
response [10]: -11.4% (inactive)
inhibition [11]: -6.24% (inactive)
response [12]: -3.77% (inactive)
binding (% of control) [13]: 100% (inactive)
efflux inhibition (fraction of control) [14]: -0.1 (inactive)
inhibition [15]: 1% (inactive)
differentiation response [16]: -13.6% (inactive)

Nc1c(C(=O)c2ccccc2)oc2ccccc12
percent of DMSO control GFP [1]: 101% (inactive)
GFP response vs DMSO [2]: 96.2% (inactive)
percent response of DMSO control [3]: 100% (inactive)
GFP response vs DMSO [4]: 93.3% (inactive)
GFP response, % of DMSO [5]: 74.2% (inactive)
double positive events [6]: 66%
vesicle binding response [6]: 198% (inactive)
inhibition [7]: -2.53% (inactive)
superoxide response (% of plate) [8]: 89.5% (inactive)
aptamer binding inhibition [9]: -1% (inactive)
response [10]: -9.17% (inactive)
inhibition [11]: -8.74% (inactive)
response [12]: 1.23% (inactive)
binding (% of control) [13]: 86.9% (inactive)
efflux inhibition (fraction of control) [14]: -0.32 (inactive)
inhibition [15]: -18% (inactive)
differentiation response [16]: 24.7% (inactive)

Cc1ccc2c(c1)C1CN(C)CCC1N2S(=O)(=O)c1ccc(Oc2ccc([N+](=O)[O-])cc2)cc1 (stereo not given)
percent of DMSO control GFP [1]: 104% (inactive)
GFP response vs DMSO [2]: 103% (inactive)
percent response of DMSO control [3]: 106% (inactive)
GFP response vs DMSO [4]: 91.5% (inactive)
GFP response, % of DMSO [5]: 97% (inactive)
double positive events [6]: 56.7%
vesicle binding response [6]: 153% (inactive)
inhibition [7]: 2.93% (inactive)
superoxide response (% of plate) [8]: 97.8% (inactive)
aptamer binding inhibition [9]: -7% (inactive)
response [10]: 25.2% (inactive)
inhibition [11]: -1.46% (inactive)
response [12]: 10.4% (inactive)
binding (% of control) [13]: 105% (inactive)
efflux inhibition (fraction of control) [14]: 0.085 (inactive)
inhibition [15]: -4% (inactive)
differentiation response [16]: -14.8% (inactive)

Cc1cccc(-n2c(Cc3ccccc3)n[nH]c2=S)c1
percent of DMSO control GFP [1]: 93.9% (inactive)
GFP response vs DMSO [2]: 106% (inactive)
percent response of DMSO control [3]: 88.2% (inactive)
GFP response vs DMSO [4]: 124% (inactive)
GFP response, % of DMSO [5]: 100% (inactive)
double positive events [6]: 61.2%
vesicle binding response [6]: 102% (inactive)
inhibition [7]: -18.2% (inactive)
superoxide response (% of plate) [8]: 103% (inactive)
aptamer binding inhibition [9]: 4% (inactive)
response [10]: -0.19% (inactive)
inhibition [11]: -2.3% (inactive)
response [12]: 1.08% (inactive)
binding (% of control) [13]: 95.5% (inactive)
efflux inhibition (fraction of control) [14]: -0.1 (inactive)
inhibition [15]: 4% (inactive)
differentiation response [16]: -13.6% (inactive)
